# Bioassay records deposited in PubChem BioAssay by National Center for Advancing Translational Sciences (NCATS).
# Only some compounds are listed: those with a hit (about 1.2% of all), similar ones and a draw of the others.
# TbPYK inhibitor – qHTS of Trypanosoma Brucei Inhibitors; pyruvate kinase (Trypanosoma brucei), Q57TT1; 410,000 tested, 0.12% active; TbPYK enzyme, Kinase-Glo Plus ATP luminescence, 45 min; Potency, µM (highest dose often 76.8 µM), for the others: top-dose activity, negative = inhibition, actives largely listed as inhibitors; further: on the % scale 0 is the no-effect control and ±100 the full control effect; nearly all actives have a fitted effect of over 50% in size
#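 Luminescence from Kinase-Glo Plus, added after a 45-minute room-temperature reaction, served as the end-point read-out. The enzyme and substrate were preincubated with compound before ADP (130 uM final) initiated turnover. Concentration-effect curves came from normalized qHTS data.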
# AMA1-RON2 inh – qHTS for Inhibitors of AMA1-RON; Towards Development of Antimalarial Drug Lead: Primary Screen | Plasmodium falciparum AMA1 (3D7) - RON2 peptide interaction | AlphaScreen AMA1-biotinylated RON2 peptide binding | Potency, µM (doses to about 58.2 µM), without a hit: top-dose activity change, negative = inhibition, hits mostly inhibitors | 360,000 tested, 0.2% active | AID 720542, 2013;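 further: 0% = vehicle wells and -100% = peptide control; nearly all actives have a fitted effect of over 45% in size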
#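 AMA1 (3D7) with his tag at 25 nM final met compounds first, then biotinylated RON2 peptide at 25 nM; detection used donor plus acceptor beads, 10 µg/mL apiece, read by AlphaScreen after 30 min at room temperature.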
# NS1 function inh – qHTS Assay for Inhibitors of Influenza NS1 Protein Function. Potency, µM (doses to about 46.1 µM), inactives show top-dose activity, positive = more growth. 270,000 tested, 0.4% active. AID 2326, 2010; calls by dose curve; further: actives are rising curves; nearly all actives have a fitted effect of over 50% in size
#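 Recovery from NS1-induced slow growth read by OD600 in budding yeast switched to galactose assay medium (pH 6.0, -URA) at 1:100 dilution. Compound 23 nl per well; the matching strain lacking NS1 serves as control.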
# LmPK inh – qHTS Assay for Inhibitors of Leishmania Mexicana Pyruvate Kinase (LmPK) | 290,000 tested, 0.37% active | Potency, µM (top dose mostly 57.5 µM), for the others: at the highest dose activity change, negative = inhibition, actives largely listed as inhibitors | Q27686 | purified LmPK, Kinase-Glo ATP luminescence, 1 h; further: on the % scale 0 is the no-effect control and ±100 the full control effect
#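 Kinase-Glo luminescence read after 1 h RT reaction of 0.1 nM LmPK with 0.5 mM PEP and 0.1 mM ADP. Activity scaled between uninhibited and enzyme-free controls.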
# Giardia FBPA inh-1 – qHTS Assay for Inhibitors of Fructose-1,6-bisphosphate Aldolase from Giardia Lamblia; purified Giardia FBPA; 290,000 tested, 0.71% active; AID 2451, 2010; A8B2U2; Potency, µM (series often up to 59.6 µM), for the others: at the top dose activity, negative = inhibition, actives largely listed as inhibitors; further: on the % scale 0 is the no-effect control and ±100 the full control effect; nearly all actives have a fitted effect of over 55% in size
# Target sequence (A8B2U2 whole entry, looked up): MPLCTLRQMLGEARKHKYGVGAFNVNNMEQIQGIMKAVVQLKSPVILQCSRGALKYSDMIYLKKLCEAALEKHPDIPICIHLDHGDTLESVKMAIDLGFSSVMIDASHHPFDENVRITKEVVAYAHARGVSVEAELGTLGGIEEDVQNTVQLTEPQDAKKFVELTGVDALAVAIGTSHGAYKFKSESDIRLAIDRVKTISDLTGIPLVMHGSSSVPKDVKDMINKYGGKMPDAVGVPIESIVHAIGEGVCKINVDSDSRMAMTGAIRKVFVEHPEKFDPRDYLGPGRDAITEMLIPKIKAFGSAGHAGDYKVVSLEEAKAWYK
#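 Giardia FBPA (40 nM reagent) was preincubated 10 min at RT with compound (up to 57.5 uM final), then substrate plus GAPDH/TPI/NAD/arsenate coupling system with diaphorase/resazurin was added; resorufin fluorescence (525/598 nm) was read after 20 min.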
# Giardia growth – qHTS Assay for Inhibitors of Fructose-1,6-bisphosphate Aldolase from Giardia Lamblia: Giardia lamblia growth inhibition. 1,500 tested, 5% active. Giardia lamblia trophozoite growth inhibition. shares compounds with Giardia FBPA inh-1. Potency, µM (doses to about 57.5 µM), for inactives: at the highest dose activity change, negative = inhibition, actives largely listed as inhibitors;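 further: trophozoites exposed to compound for 48 h at 37 °C; on the % scale 0 is the no-effect control and ±100 the full control effect; nearly all actives have a fitted effect of over 70% in size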
# Mammal cell tox – qHTS Assay for Inhibitors of Fructose-1,6-bisphosphate Aldolase from Giardia Lamblia: Mammalian cellular toxicity; shares compounds with Giardia FBPA inh-1; mammalian cell viability counter-screen, qHTS; Potency, µM (highest dose often 57.5 µM), without a hit: top-dose viability change, negative = toxicity, actives largely listed as inhibitors; 1,500 tested, 4% active; AID 2786, 2010;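 further: Chinese hamster ovary cells used as mammalian cytotoxicity surrogate; viability measured as cellular ATP by luminescence; compound exposure lasted 48 h before reading; on the % scale 0 is the no-effect control and ±100 the full control effect; nearly all actives have a fitted effect of over 60% in size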
# Giardia FBPA inh-2 – qHTS Assay for Inhibitors of Fructose-1,6-bisphosphate Aldolase from Giardia Lamblia: Primary screen confirmation | shares compounds with Giardia FBPA inh-1 | purified Giardia aldolase enzyme activity, qHTS | Potency, µM (titrated, usually from 57.5 µM), without a hit: at the highest dose activity change, negative = inhibition, actives largely listed as inhibitors | 1,500 tested, 5% active | AID 2787, 2010; further: on the % scale 0 is the no-effect control and ±100 the full control effect; nearly all actives have a fitted effect of over 45% in size
# Rabbit aldolase – qHTS Assay for Inhibitors of Fructose-1,6-bisphosphate Aldolase from Giardia Lamblia: Rabbit FBPA Selectivity. AID 2794, 2010. Rabbit muscle FBPA enzyme inhibition, selectivity counter-screen. shares compounds with Giardia FBPA inh-1. Potency, µM (series often up to 57.5 µM), without a hit: top-dose activity, negative = inhibition, usual class: inhibitors. 1,500 tested, 4% active; further: on the % scale 0 is the no-effect control and ±100 the full control effect; nearly all actives have a fitted effect of over 60% in size
# Target sequence (P00883 whole entry, looked up): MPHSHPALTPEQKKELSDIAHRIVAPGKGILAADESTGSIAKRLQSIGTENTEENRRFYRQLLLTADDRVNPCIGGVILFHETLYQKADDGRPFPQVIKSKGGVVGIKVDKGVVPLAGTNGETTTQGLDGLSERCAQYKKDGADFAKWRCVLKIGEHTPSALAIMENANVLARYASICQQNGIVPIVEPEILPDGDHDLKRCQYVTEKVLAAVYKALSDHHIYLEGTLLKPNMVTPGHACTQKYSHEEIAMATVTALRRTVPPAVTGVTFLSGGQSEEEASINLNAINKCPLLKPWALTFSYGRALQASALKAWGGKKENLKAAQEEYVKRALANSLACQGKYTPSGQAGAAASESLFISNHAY
# GAPDH coupling – qHTS Assay for Inhibitors of Fructose-1,6-bisphosphate Aldolase from Giardia Lamblia: Coupling assay counterscreen confirmation. shares compounds with Giardia FBPA inh-1. GAPDH coupling enzyme counterscreen, biochemical, qHTS. Potency, µM (titrated, usually from 57.5 µM), without a hit: at the top dose activity change, negative = inhibition, most hits filed as inhibitors. 1,500 tested, 6% active; further: on the % scale 0 is the no-effect control and ±100 the full control effect; nearly all actives have a fitted effect of over 55% in size
# The depositor's hits bear a star; ? = inconclusive; · = not tested or not shown; [ ] = another dose, or the depositor's remark. Unless noted, the call rests on the fitted dose curve; in most records, active means well fitted curve in the direction sought with a large enough effect; inconclusive means small, poorly fitted or top-dose-only effect, or another doubt; inactive means no such curve, though single readings can be large; an effect the other way counts as inactive or inconclusive. Potency means the concentration at half of the fitted maximal effect.
SMILES,TbPYK inhibitor,AMA1-RON2 inh,NS1 function inh,LmPK inh,Giardia FBPA inh-1,Giardia growth,Mammal cell tox,Giardia FBPA inh-2,Rabbit aldolase,GAPDH coupling
COc1ccccc1N1CCN(CC(=O)c2ccc(F)cc2)CC1,-3%,-41%,-12%,-2%,16µM*,-24%,7%,-18%,3%,5%
COc1ccc(OC)c(NC(=O)Cn2ccc3ccccc3c2=O)c1,-4%,·,·,·,·,·,·,·,·,·
Cn1c2ccccc2c2cc([N+](=O)[O-])ccc21,-2%,-15%,2%,3%,-3%,·,·,·,·,·
O=c1oc2ccccc2cc1-c1nc2ccccc2o1,-5%,41%,-44%,?,·,·,·,·,·,·
Cc1ccc(C(=O)Nc2ccc(S(=O)(=O)Nc3ncccn3)cc2)cc1[N+](=O)[O-],4%,2%,-2%,-4%,25µM*,-14%[10.4 µM],3%,-7%,7%,-17%
COc1cc(OC)c(C(=O)NCc2nc(-c3ccccc3)no2)cc1OC,3%,·,·,·,·,·,·,·,·,·
O=c1[nH][nH]c(=S)c(=O)[nH]1,·,·,0%,·,·,·,·,·,·,·
O=C(C1=NN[C@@H]2C(=O)N(c3cccc(F)c3)C(=O)[C@H]12)c1cnccn1,4%,30%,0%,1%,16µM*,?,-9%,0%,6%,10%
O=C(CSc1cccc[n+]1[O-])CSc1cccc[n+]1[O-],-9%,32%,-48%,2%,16µM*,-1%[10.4 µM],10µM*,-1%,15%,3%
N[C@@H](CSS(=O)(=O)O)C(=O)O,·,·,·,·,?,-11%[38.3 µM],9%,22µM*,14µM*,22µM*
CCC(NC(=O)NNC(N)=S)(C(F)(F)F)C(F)(F)F,-8%,45%,-3%,-2%,20µM*,17%,9%,6%,3%,7%
CC(=O)CC/C=C(\C)CC/C=C(/C)CC/C=C(\C)CCC=C(C)C,1%,·,·,·,·,·,·,·,·,·
CCN1CCC(N2CCN(c3ccc(Cl)cc3)CC2)CC1,0%,2%,2%,-4%,-6%,·,·,·,·,·
O=C(NCCc1ccccc1Cl)c1ccc2c(c1)nc1n2CCCCC1,1%,·,·,·,·,·,·,·,·,·
C/C(CC1CC(C)(C)OC1=O)=N\NC(N)=S (stereo unspecified),-2%,79%,7%,1%,20µM*,-29%,-12%,5%,5%,3%
O=S(=O)(O)OCC1OC(OC2(COS(=O)(=O)O)OC(COS(=O)(=O)O)C(OS(=O)(=O)O)C2OS(=O)(=O)O)C(OS(=O)(=O)O)C(OS(=O)(=O)O)C1OS(=O)(=O)O (stereo unspecified),0%,·,·,·,·,·,·,·,·,·
O=C(C=Cc1ccc2c(c1)OCO2)c1ccccc1,-12%,0%,·,·,·,·,·,·,·,·
COc1cc(OC)c(OC)cc1/C=C/c1cc(C(=O)O)c2ccccc2n1,-6%,1%,5%,2%,-17%,·,·,·,·,·
CC(CN1CCCC1)OC(=O)c1cccc(F)c1 (stereo unspecified),3%,3%,-10%,-7%,18µM*,9%[10.4 µM],18%,11%,13%,-8%
O=c1[nH]c(CSc2cccc[n+]2[O-])nc2ccccc12,-25%,27%,-65%,0%,14µM*,0%[10.4 µM],-9%,-2%,-4%,1%
CN1CCN(Cc2c(F)cccc2Cl)CC1,3%,14µM*,3%,2%,25µM*,72%,14%,-3%,-6%,?
CC1CN(CCOc2ccc(Cl)c(Cl)c2)CC(C)O1 (stereo unspecified),11%,?,-26%,1%,-23%,·,·,·,·,·
O=C(CNCc1cccs1)Nc1ccc(N2CCCCCC2)cc1,5%,35µM*,13%,-5%,18µM*,?,-11%,-15%,-14%,-13%
CCCOc1ccc(C(C)=O)cc1Cc1c(O)[nH]c(=S)[nH]c1=O,?,5%,?,-1%,?,·,·,·,·,·
COC(=O)c1c(NC(=O)C(C)(C)C)sc2c1CCN(Cc1ccccc1)C2,-2%,-19%,-23%,2%,11µM*,-30%,-16%,-4%,9%,-14%
SMILES,TbPYK inhibitor,AMA1-RON2 inh,NS1 function inh,LmPK inh,Giardia FBPA inh-1,Giardia growth,Mammal cell tox,Giardia FBPA inh-2,Rabbit aldolase,GAPDH coupling
C[N+](C)=C1SCC(C)(/C=N/O)S1 (stereo unspecified),5%,39%,8%,-2%,14µM*,58%,-10%,0%,12%,1%
N#Cc1ccc(NC(=O)Nc2ccccc2Br)c2n[nH]nc12,-8%,·,·,·,·,·,·,·,·,·
CCN1CCN(Cc2cc3c(cc2[N+](=O)[O-])OCO3)CC1,-2%,10%,21%,3%,?,·,·,·,·,·
CC(C)C1O[C@H](/C=C\c2ccccc2)OCC1(C)C (stereo partly specified),·,·,3%,·,·,·,·,·,·,·
O=C(Nc1ccccc1C(=O)O)/C(=C/c1ccc([N+](=O)[O-])cc1)NC(=O)c1ccc(Br)o1,4%,4%,·,2%,18µM*,73%,4%,-21%,-24%,-20%
O=C(CNCc1ccccc1)Nc1cccc(Cl)c1Cl,5%,-10%,-1%,4%,16µM*,17%,0%,2%,-3%,9%
COc1ccc(-c2nn(CCC(=O)O)cc2/C=N/NC(N)=S)cc1,-6%,87%,-2%,-1%,16µM*,3%[10.4 µM],18%,1%,2%,11%
O=C(Nc1ccc(S(=O)(=O)Nc2ncccn2)cc1)c1ccc(Cl)c([N+](=O)[O-])c1,-4%,-8%,8%,3%,-12%,·,·,·,·,·
Nc1cccc([N+](=O)[O-])c1,3%,-5%,4%,0%,1%,·,·,·,·,·
